To fix the notation:
T1: UNK ZnF1-6 (called full-length) (human, UniProt Q9C0B0 30-357)
T1 sequence: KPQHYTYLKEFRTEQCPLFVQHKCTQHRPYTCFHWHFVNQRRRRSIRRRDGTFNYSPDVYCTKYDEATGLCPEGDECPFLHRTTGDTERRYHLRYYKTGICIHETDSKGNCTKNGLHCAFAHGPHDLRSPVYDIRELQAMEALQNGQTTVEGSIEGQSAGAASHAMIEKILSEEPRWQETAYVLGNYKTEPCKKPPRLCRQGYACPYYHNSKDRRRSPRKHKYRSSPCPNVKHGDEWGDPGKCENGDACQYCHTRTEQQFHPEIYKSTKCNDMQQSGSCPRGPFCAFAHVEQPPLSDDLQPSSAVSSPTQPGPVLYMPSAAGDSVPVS

B1: chr5:172042892:172042993:-|3pUTR|ENSG00000072786|msi1|FALSE|unique (ssRNA)
RNA: GGGAGUUCUACAGUCCGACGAUCGAUUCUCCCGCUUCAACCUUGAGUAGCUGGGACGACAGAUACAUGCUACUGCACCCAGCUAGGUUAAGGUUCUGUAUACUCUGUCUUUCUAAAGCAAUUCCCUGGAAAUUUUCUCAACAUCAACAGAGGAUUGAGCAUCA
B2: chr12:85264020:85264122:+|3pUTR|ENSG00000133640|unk|FALSE|unique (ssRNA)
RNA: GGGAGUUCUACAGUCCGACGAUCCAUAGUAUUUCAGUUACUUUCCACAGCUGUGUUGCUCAAUAAUAGCAUCCAGUGAACUUUAGUAUUUUUUUGUUUUUCCUGUAUUUUAUUAAAAUAUUUCAUCUAGAGAUAACUGAAGUGCAACAGAGGAUUGAGCAUCA
B3: chr1:32196422:32196614:+|3pUTR|ENSG00000084652|msi1|FALSE|unique (ssRNA)
RNA: GGGAGUUCUACAGUCCGACGAUCACAGUUGUUUCUGUGUCCUGUUCUACCCCCACUCCAGUACAUAACUACUAUGUACUGUGUAGAGCCAUUCUAUAUGCUGAAUGUUCUGCUGUUGCAAACUUGCCAGGGUAUUAGCCAGUGCAACAGAGGAUUGAGCAUCA
B4: chr17:67075675:67075776:-|3pUTR|ENSG00000198265|unk|FALSE|unique (ssRNA)
RNA: GGGAGUUCUACAGUCCGACGAUCAUUCCUUAUUUCCAUAGCCAGUCAAGGAUUCUAACGCUGCUUCCAUCUGAUACUCUUCUUAGAUUCUGCAUCAAAUGCUUAUUUUGACUUACAACAAGCUUACUCUUCCUCAGCAUUACACAACAGAGGAUUGAGCAUCA
B5: chr19:33301014:33301115:-|3pUTR|ENSG00000245848|unk|FALSE|unique (ssRNA)
RNA: GGGAGUUCUACAGUCCGACGAUCUCCCUGCGAGGAGGGGAGAAUUCUUGGGGCUGAGCUGGGAGCCCGGCAACUCUAGUAUUUAGGAUAACCUUGUGCCUUGGAAAUGCAAACUCACCGCUCCAAUGCCUACUGAGUAGGGGGCAACAGAGGAUUGAGCAUCA
B6: chr6:53267885:53267986:-|3pUTR|ENSG00000012660|msi1_unk|FALSE|overlapping (ssRNA)
RNA: GGGAGUUCUACAGUCCGACGAUCUUUAAUGUAAAUCUAAUAGUACUUGUAAUUUCUUUCUGCUUAGAAUCUAAAGAUGUGUUUAGAACCUCUUGUUUAAAAAUAAUAGACUGCUUAUCAUAAAAUCACAUCUCACACAUUUGACAACAGAGGAUUGAGCAUCA
B7: chr15:78283234:78283431:-|three_prime_utr|ENSG00000140395|control|control|control (ssRNA)
RNA: GGGAGUUCUACAGUCCGACGAUCUCUCCAGGCUUAUGCUGCAAAGAGAAUGUACGGAUUGAUCAUGACAUUCCUUACCUUCUUAGGCUUGUUUAAAAGAAAUAUAGCAUUUAUUGUAGCAAAGACUUAAAUUUUGUAGAUACACAACAGAGGAUUGAGCAUCA
B8: chr4:138171397:138171528:-|3pUTR|ENSG00000151012|msi1|total|mutant (ssRNA)
RNA: GGGAGUUCUACAGUCCGACGAUCAUUAUGGCAAAGAGGAGAGAAAGAAAUUUAUUUUACAUUGACAUUGCAUUGCUUCCCCUCCGAUACCAAUUCCGAUAACAAACACUCAUGCUUUAAUGGAUUAUACCCAGAGCACUUUGACAACAGAGGAUUGAGCAUCA
B9: chr4:138171397:138171528:-|3pUTR|ENSG00000151012|msi1|FALSE|unique (ssRNA)
RNA: B8 RNA with C83U, C84A, C95U, C96A
B10: chr8:41543231:41543332:+|3pUTR|ENSG00000147536|msi1|FALSE|unique (ssRNA)
RNA: GGGAGUUCUACAGUCCGACGAUCAAACCAUUAUUAAAUUUCCAUUCUGCAGCAGAAGGCACCUCUGGACGGCUCCCGGCUUGUAGUUUAAUGAAGUAUGUGCUCCCUGCUGUUAACCCGCAGCCCUCCCCAACUCUCCAGCAGCAACAGAGGAUUGAGCAUCA
B11: chr8:41543231:41543332:+|3pUTR|ENSG00000147536|msi1|total|mutant (ssRNA)
RNA: B10 RNA with U83C, A84C
B12: ENSG00000070961:be:win_5101|3pUTR|ENSG00000070961|bound_else_gene|NA|bound_elsewhere_windowed (ssRNA)
RNA: GGGAGUUCUACAGUCCGACGAUCAUGACCACCAUUGUCUUUGAUACAUUUAUUUUAAUUCUUAAGUGGCCAAAUAACAGAUUAGGUAAAAUGAGAUUACAUGAAAAGGUUCUAAAAUGAUAUAUUUAGAUGCAAUAAUUAACCCAACAGAGGAUUGAGCAUCA
B13: chr3:97755980:97756081:+|3pUTR|ENSG00000080224|unk|FALSE|unique (ssRNA)
RNA: GGGAGUUCUACAGUCCGACGAUCUAAUUAAAAAUCUCUUUCCUACCUUUAGUAAUUUGUAGGAUGAACUGUAUGCAUUUAGAUAGAAAUUGCUUUUGUUAAAUUUACAUUUAAACACAUCUUCAUUCACUUAGAGAAGCCAUACAACAGAGGAUUGAGCAUCA
B14: chr3:62294137:62294238:+|3pUTR|ENSG00000144724|msi1|FALSE|unique (ssRNA)
RNA: GGGAGUUCUACAGUCCGACGAUCUGAGACCCUUUAGUUAUUCUCCAUUAAUGCUUCUUAGUUUGUAAUACCAUACCUCACAGUAGGUAGAAGAAUGAAAACUUCUGCAGGUGUGUAAUUUUGAAACUAGUCCUCUAAAAAUUCCAACAGAGGAUUGAGCAUCA
B15: chr3:31636526:31636632:+|3pUTR|ENSG00000163527|unk|FALSE|unique (ssRNA)
RNA: GGGAGUUCUACAGUCCGACGAUCCAAAAUGUGAUGAGAGCUUCUUGAACCGGUAAACUAGUACAGGUCUGAGAAAGACAUAUUAGAAGAAUCAUUAUACUUCCUUGAAUUAUAUUUAUUUUCAUGUUUCUCUAAUGCAAAGAACAACAGAGGAUUGAGCAUCA
B16: ENSG00000176244:stop:overlap|stop_codon|ENSG00000176244|stop_codon|NA|stop_codon (ssRNA)
RNA: GGGAGUUCUACAGUCCGACGAUCAAGAUGCGACGAGUGCCUAUAUUUCUAAAGCAAAGGAGCUGAUAGAAAAAUACGGAAUUUAGAAUACAGCAUAUGAGGAAUUUUUCCUUUUGAAGACUUCCAAAUGCUAUCAUGACCUAACAACAGAGGAUUGAGCAUCA

Substitutions are numbered along the chain they refer to. In all, about 5,800 sequences were measured (“enrichment r”: median about 0.68, highest 2% from about 11 on). This excerpt belongs to a sample that is enriched for the highest values.

The target in this test is T1, UNK ZnF1-6 (called full-length). The test can be described thus: nsRBNS (natural sequence RNA bind-n-seq); RBNS binding buffer (assumed for nsRBNS): 25 mM Tris pH 7.5, 150 mM KCl, 3 mM MgCl2, 0.01% Triton X-100, 500 ug/ml BSA, 20 U/ml SUPERase-In, 4 C; UNK is unkempt and MSI1 is Musashi-1; names of the RNAs are library labels; protein concentration not given here; high values mean tight binding.
In turn, B1 yielded a binding signal of 0.494 enrichment R.

The molecule B2 returned a binding signal of 10 enrichment R.

Molecule B3 gave a binding signal of 0.631 enrichment R.

Consider B4, for which the binding signal amounted to 1.05 enrichment R.

Consider B5, for which the binding signal was determined as 4.16 enrichment R.

The molecule B6 came in with a binding signal of 10.2 enrichment R.

B7: the binding signal is 13.8 enrichment R.

Regarding B8, the binding signal is 0.489 enrichment R.

B9 yielded a binding signal of 73.9 enrichment R.

In the case of B10, the binding signal was found to be 11.4 enrichment R.

On to B11, for which the binding signal came out at 1.48 enrichment R.

Regarding B12, the binding signal is 3.73 enrichment R.

Consider B13, for which the binding signal was 10.1 enrichment R.

B14 displayed a binding signal of 16.2 enrichment R.

Turning to B15, the binding signal stood at 1.21 enrichment R.

In turn, B16 showed a binding signal of 0.808 enrichment R.

(Values after article PMC12136788.)
